Sampled rows, rich in hits. Any-hit rate of the full collection: about 12%.
Pf growth 96h – Primary qHTS for delayed death inhibitors of the malarial parasite plastid, 96 hour incubation; P. falciparum luciferase reporter growth, 96 h; AID 504834, 2011; Potency, µM (titrated, usually from 28.7 µM), inactives show top-dose activity change, negative = inhibition, actives largely listed as inhibitors; hit rate 6.9% among 320,000; further: on the % scale 0 is the no-effect control and ±100 the full control effect
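Parasite growth measured via integrated firefly luciferase reporter in P. falciparum. Infected erythrocytes at 2% hematocrit, 0.05% parasitemia final were treated 96 hours at 37 C under 5% CO2, and luminescence was read.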
AMA1-RON2 inh – qHTS for Inhibitors of AMA1-RON; Towards Development of Antimalarial Drug Lead: Primary Screen; Plasmodium falciparum AMA1 (3D7) - RON2 peptide interaction; AlphaScreen AMA1-biotinylated RON2 peptide binding; Potency, µM (doses to about 58.2 µM), for the others: top-dose activity change, negative = inhibition, usual class: inhibitors; hit rate 0.2% among 360,000;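 further: 0% = vehicle wells and -100% = peptide control; nearly all actives have a fitted effect of over 45% in size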
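AMA1 (3D7) with his tag at 25 nM final met compounds first, then biotinylated RON2 peptide at 25 nM; detection used donor plus acceptor beads, 10 µg/mL apiece, read by AlphaScreen after 30 min at room temperature.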
Pf growth 48h – Primary qHTS for delayed death inhibitors of the malarial parasite plastid, 48 hour incubation; P. falciparum luciferase growth in erythrocytes, 48 h; hit rate 5.9% among 310,000; Potency, µM (doses to about 28.7 µM), without a hit: at the top dose activity change, negative = inhibition, actives largely listed as inhibitors; further: on the % scale 0 is the no-effect control and ±100 the full control effect
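A one-generation exposure of luciferase-tagged malaria parasites in RPMI 1640/Albumax erythrocyte culture, 37 C and 5% CO2. Inhibition is inferred from decreased luminescence after adding detection reagent.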
HCV inh – qHTS Assay for Inhibitors of Hepatitis C Virus (HCV). Potency, µM (doses to about 41.8 µM), inactives show top-dose activity change, negative = inhibition, most hits filed as inhibitors. Huh7.5.1 HCVcc-Cre infection, luciferase reporter, 44 h. AID 651820, 2012. hit rate 3.4% among 340,000; further: on the % scale 0 is the no-effect control and ±100 the full control effect
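Infectious HCV cell culture screen: compound-treated cells (1,000/well, pre-plated 4 h) are infected with HCVcc-Cre at roughly 0.5 moi and grown 44 h. Infection is quantified by luciferase signal after 15 min substrate incubation at room temperature.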
NS1 function inh – qHTS Assay for Inhibitors of Influenza NS1 Protein Function. hit rate 0.4% among 270,000. Potency, µM (doses to about 46.1 µM), without a hit: top-dose activity, positive = more growth; calls by dose curve; further: actives are rising curves; nearly all actives have a fitted effect of over 50% in size
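S. cerevisiae expressing influenza A NS1, grown in glucose, washed, then diluted 1:100 into pH 6.0 -URA galactose medium with 23 nl compound. Growth recovery read as OD600; NS1-free strain serves as control.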
SARS PLpro yeast – qHTS of Yeast-based Assay for SARS-CoV PLP; S. cerevisiae expressing SARS-CoV PLpro, growth rescue; Potency, µM (doses to about 32.9 µM), for inactives: at the top dose activity, positive = growth rescue, most hits filed as activators; hit rate 0.19% among 330,000; calls by dose curve; further: 0% is about no effect; nearly all actives have a fitted effect of over 55% in size
* hit, by the source's call; [ ] = remark or other dose. Unless noted, the call rests on the fitted dose curve; in most records, active means well fitted curve in the direction sought with a large enough effect; inconclusive means small, poorly fitted or top-dose-only effect, or another doubt; inactive means no such curve, though single readings can be large; an effect the other way counts as inactive or inconclusive. Potency means the concentration at half of the fitted maximal effect.

For c1ccc2c(CCNc3ncnc4nc[nH]c34)cccc2c1 the results were Pf growth 96h 23%, AMA1-RON2 inh -4%, Pf growth 48h 33%, HCV inh 11µM*, NS1 function inh -6% and SARS PLpro yeast -1%.
Screening CCOC(=O)c1ccccc1NC(=S)N1CCC(C)CC1 returned Pf growth 96h 0%, AMA1-RON2 inh 1%, Pf growth 48h inconclusive, HCV inh -24%, NS1 function inh -10% and SARS PLpro yeast 0%.
For c1coc(-c2nc(-c3ccco3)c(-c3ccco3)nc2-c2ccco2)c1 the results were Pf growth 96h 103%, AMA1-RON2 inh 9.5µM*, Pf growth 48h -20%, HCV inh -1%, NS1 function inh 3% and SARS PLpro yeast 7%.
For NC(=O)CC(NC(=O)c1ccc(Br)cc1)c1ccc(N2CCCCCC2)c([N+](=O)[O-])c1 (stereo unspecified) the results were Pf growth 96h 25%, AMA1-RON2 inh -23%, Pf growth 48h 19%, HCV inh inconclusive, NS1 function inh 15% and SARS PLpro yeast 3%.
`NS(=O)(=O)c1ccc(CNC(=O)c2csc3c2CCCC3)cc1` gave Pf growth 96h 21%, AMA1-RON2 inh 0%, Pf growth 48h -5%, HCV inh -3%, NS1 function inh 4% and SARS PLpro yeast 1%.
For CCCS(=O)(=O)c1nc(S(=O)(=O)c2ccc(C)cc2)c(N2CCC3(CC2)OCCO3)s1 the results were Pf growth 96h inconclusive, AMA1-RON2 inh -18%, Pf growth 48h -16%, HCV inh 2%, NS1 function inh -15% and SARS PLpro yeast -2%.
Screening CCCC(=O)OC[C@@H](OC(=O)CCC)[C@@H](OC(=O)CCC)[C@H](Cn1c2nc(=O)[nH]c(=O)c-2nc2cc(C)c(C)cc21)OC(=O)CCC returned Pf growth 96h 12µM* and Pf growth 48h inconclusive.
For CCOP(=O)(OCC)C(NC(=O)Nc1ccc(C)c(Cl)c1)c1ccccc1 (stereo unspecified) the results were Pf growth 96h 15µM*, AMA1-RON2 inh -3%, Pf growth 48h inconclusive, HCV inh -25%, NS1 function inh -17% and SARS PLpro yeast 3%.
For CC(=O)/C=C\c1cn(-c2ncc(C(F)(F)F)cc2Cl)c2ccccc12 the results were Pf growth 96h 10µM*, AMA1-RON2 inh -8%, Pf growth 48h inconclusive, HCV inh inconclusive, NS1 function inh -8% and SARS PLpro yeast -7%.
Cc1ccc(S(=O)(=O)Nc2nc3ccccc3nc2NCC2CCCO2)cc1C (stereo unspecified) was read as Pf growth 96h 11%, AMA1-RON2 inh 14%, Pf growth 48h 2%, HCV inh 9%, NS1 function inh -3% and SARS PLpro yeast 0%.
O=C(COC(=O)CSc1ccc(Cl)cc1)Nc1ccccc1 was read as Pf growth 96h 63%, AMA1-RON2 inh 23%, Pf growth 48h 18%, HCV inh 14µM* and SARS PLpro yeast 7%.
`C(=C1c2ccccc2-c2ccccc21)c1ccccn1` gave AMA1-RON2 inh -7% and HCV inh inconclusive.
Screening O=C(CCOc1ccccc1)Nc1ccnn1C1CCN(CCc2ccccc2)CC1 returned Pf growth 96h 13µM*, AMA1-RON2 inh 18%, Pf growth 48h -21%, HCV inh inconclusive, NS1 function inh -9% and SARS PLpro yeast -4%.
For CCOC(=O)Cn1nc(C)c(NC(=O)c2ccc(Cl)c([N+](=O)[O-])c2)c1C the results were Pf growth 96h 7%, AMA1-RON2 inh 1%, Pf growth 48h -11%, HCV inh -10% and SARS PLpro yeast -5%.
For O=C(NC1CCCC1)C(c1cccs1)N(C(=O)c1csnn1)c1ccccc1F (stereo unspecified) the results were Pf growth 96h inconclusive, AMA1-RON2 inh -7%, Pf growth 48h -6%, HCV inh 23%, NS1 function inh 1% and SARS PLpro yeast 1%.
c1ccc(-c2nc(NC3CC3)nc(-n3ccnc3)n2)cc1 was read as Pf growth 96h -3%, AMA1-RON2 inh 3%, Pf growth 48h 13µM*, HCV inh 2.5µM*, NS1 function inh -46% and SARS PLpro yeast -8%.
`COCC(=O)N(Cc1ccccc1)c1ccccn1` gave Pf growth 96h inconclusive, AMA1-RON2 inh -2%, Pf growth 48h 4%, HCV inh inconclusive, NS1 function inh inconclusive and SARS PLpro yeast 8%.
COc1cccc(/C=N/NC(=O)c2cnccn2)c1 was read as Pf growth 96h 0%, AMA1-RON2 inh 8%[2.32 µM], Pf growth 48h 37%, HCV inh 1%, NS1 function inh -8% and SARS PLpro yeast 2%.
For Cn1cnc(S(=O)(=O)NC2CCN(Cc3c(F)cccc3Cl)CC2)c1 the results were Pf growth 96h 0%, AMA1-RON2 inh -6%, Pf growth 48h 82%, HCV inh 1%, NS1 function inh 3% and SARS PLpro yeast -1%.
Screening CCSc1nsc(NC(=O)Nc2cccc(F)c2)n1 returned Pf growth 96h 65%, AMA1-RON2 inh 5%, Pf growth 48h 5.9µM*, HCV inh 10µM*, NS1 function inh -134% and SARS PLpro yeast -23%.
Screening COc1ccc(C(=O)C[n+]2cc(-c3ccc(OC)cc3)n3c2CCCC3)cc1 returned Pf growth 96h 1.5µM*, AMA1-RON2 inh 0%, Pf growth 48h 1.2µM*, HCV inh -6% and SARS PLpro yeast 3%.
For COc1ccc(NC(=O)c2ccncc2)cc1S(=O)(=O)N1CCCCC1 the results were AMA1-RON2 inh 9%.
For COc1ccc(N2CCN(Cc3nc(N)nc(Nc4ccc(C)c(Cl)c4)n3)CC2)cc1 the results were AMA1-RON2 inh inconclusive, Pf growth 48h inconclusive, HCV inh 10µM*, NS1 function inh -9% and SARS PLpro yeast 1%.
Screening N#Cc1ccc(C23OCCN2CCn2nc4ccccc4c23)cc1 (stereo unspecified) returned AMA1-RON2 inh 22%, HCV inh 4µM* and SARS PLpro yeast 0%.
